Out of some 200,000 compounds screened, about 780 (0.39%) were called active. Rule as the data show it: active = TR-FRET ratio above about 2000; inactive = the rest. The sample as a whole holds a higher share of actives than the screen did.
Assay: detection-format interference in TR-FRET ratio – biochemical, artefact control for PPARgamma SRC-2 agonist project, primary screen (AID 1049)
Details: TR-FRET artefact counter-screen; at 8 µM; hits give high values

Structure (SMILES) | TR-FRET ratio
O=C(COC(=O)/C=C/c1cccc(Cl)c1)NCCc1ccccc1 | 1440 (inactive)
Cc1cccc(OCc2nnc(SCC(=O)N3CCN(C(=O)c4ccco4)CC3)n2C)c1C | 1760 (inactive)
Cc1cc(OCC(=O)NC2CCN(C)CC2)ccc1[N+](=O)[O-] | 1540 (inactive)
C/C=N/NC(=O)CCCC(=O)N/N=C/C | 1590 (inactive)
N#Cc1c2c(c(-c3ccccc3)[nH]c1=O)CCCC2 | 1620 (inactive)
O=c1[nH]cnc2c1c(-c1ccccc1)cn2-c1ccc(F)cc1 | 1650 (inactive)
CCOC(=O)c1ccc[n+](CC(=O)Nc2ccccc2OC(F)F)c1 | 1350 (inactive)
c1ccc(CSc2ncnc3c2sc2nc(N4CCOCC4)c4c(c23)CCCC4)cc1 | 2910 (active)
COc1ccc(/C=N/Nc2ncnc3sc4c(c23)CCCC4)cc1O | 1360 (inactive)
NC(=NC(=O)c1ccccc1)N1CCOCC1 | 1360 (inactive)
COc1ccc(CN2CCCC(CNC(=O)c3ccc(F)cc3)C2)cc1OC (stereo unspecified) | 1400 (inactive)
O=C1NC(c2cccc(Cl)c2)Nc2ccccc21 (stereo unspecified) | 1540 (inactive)
COc1cccc(-c2ccc(SCC(=O)N3CCN(c4ccccc4)CC3)nn2)c1 | 1690 (inactive)
O=C(O)/C=C/c1ccc(OCCCF)cc1 | 1530 (inactive)
CC(C)NC(=O)CSc1ccccc1C(=O)NCc1ccc2c(c1)OCO2 | 1420 (inactive)
Cc1ccc(NC(=O)COc2ccc(-n3ccnc3)cc2)cc1Cl | 1510 (inactive)
CC(=O)c1ccc(S(=O)(=O)N2CCN(c3nc4c(C)c(C)ccc4cc3C#N)CC2)cc1 | 2950 (active)
COc1ccc(OCC(=O)Nc2nnc(-c3ccco3)s2)cc1 | 2240 (active)
O=C(CSc1nc2c(cnn2-c2ccc(F)cc2)c(=O)[nH]1)N1CCCCCC1 | 1460 (inactive)
COc1ccc(CSc2nc(N3CCOCC3)c3c(c2C#N)CC(C)(C)OC3)cc1 | 1500 (inactive)
Cc1cc(C)c2nc(N3CCCC3)c(C#N)cc2c1 | 1740 (inactive)
COc1ccc(C2CC(c3ccccc3)=NN2C(=O)COC(=O)COc2ccccc2)cc1 (stereo unspecified) | 1620 (inactive)
COc1ccc(C(=O)NC2CCN(C(=S)NCCc3ccccc3)CC2)cc1 | 1560 (inactive)

Structure (SMILES) | TR-FRET ratio
Cc1ccc(-n2[nH]c(C)c(/C=N/N3C(=O)c4cccc5cccc(c45)C3=O)c2=O)cc1 | 1510 (inactive)
O=C(O)CC/C(=N\NC(=O)c1ccc(F)cc1)c1ccc(Br)cc1 | 1580 (inactive)
CCOC(=O)C1(Cc2cccc(OC)c2)CCN(C(C)CC(C)(C)O)CC1 (stereo unspecified) | 1480 (inactive)
CC(NC(=O)COC(=O)c1cc(=O)[nH]c2ccccc12)c1ccccc1 (stereo unspecified) | 1810 (inactive)
COCCNC(=S)N/N=C/c1c(C)[nH]c2ccccc12 | 1410 (inactive)
O=C(c1ccc2ccccc2n1)N1CCN(c2ccccc2Cl)CC1 | 1700 (inactive)
COc1cccc(NC(=O)c2ccc3c(SCC(=O)O)c4c(nc3c2)CCCC4)c1 | 1460 (inactive)
CC1Cc2ccccc2N1C(=O)c1cc2sccc2n1Cc1ccccc1 (stereo unspecified) | 1970 (active)
NC1=NC(=O)C(Cc2cccc(Cl)c2)S1 (stereo unspecified) | 1490 (inactive)
Cc1cc(C)c(NC(=O)c2oc3ccccc3c2COc2ccccc2)c(C)c1 | 1540 (inactive)
Cc1nc2ccccc2n1CC(=O)N/N=C/c1cccnc1 | 1640 (inactive)
Cc1ccc2[nH]c(=O)c(CN(CC3COCCO3)C(=O)Nc3ccccc3C)cc2c1 (stereo unspecified) | 1560 (inactive)
Cc1ccc(C)c(Cn2cnc3c(oc4ccccc43)c2=O)c1 | 1620 (inactive)
Cc1ccccc1-n1nc(C)c2c1N=C1C(Cl)=CC(Cl)=CN1C2c1ccc(C(=O)O)cc1 (stereo unspecified) | 1440 (inactive)
Cc1cc2ccccc2n1CCC(=O)O | 1790 (inactive)
COc1cc(C=O)c(Br)cc1OCC(=O)NCc1ccccc1 | 1530 (inactive)
CC(C)OCCCNC(=O)c1ccc(C2SCC(=O)N2Cc2ccco2)cc1 (stereo unspecified) | 1510 (inactive)
CCOC(=O)N/N=C/c1cccnc1 | 1680 (inactive)
Cc1ccccc1-c1n[nH]c(=S)n1/N=C/c1ccc(-c2ccccc2Br)o1 | 2460 (active)
CC(=O)Nc1ccc(S(=O)(=O)Oc2ccc(/C=N/N=C3/NC(=O)C(CC(=O)O)S3)cc2)cc1 (stereo unspecified) | 1610 (inactive)
COc1ccccc1C1/C(=C(/O)c2ccc(C)cc2)C(=O)C(=O)N1Cc1ccco1 (stereo unspecified) | 1510 (inactive)
CCN(C(=O)COc1cccnc1[N+](=O)[O-])C1CCS(=O)(=O)C1 (stereo unspecified) | 1550 (inactive)
O=C(Oc1ccccc1)Oc1ccc2c(c1)oc(=O)c1ccccc12 | 2370 (active)

From PubChem BioAssay AID1049 (The Scripps Research Institute Molecular Screening Center, 2008)
